Compound activity from PubChem.
KDM5B inhibitor: KDM5B demethylase inhibition; Q9UGL1; KDM5B demethylase, FDH-coupled NADH fluorescence (FDH is formaldehyde dehydrogenase); Potency, µM (highest dose often 57.7 µM), hits mostly inhibitors; hit rate 2.6% among 220,000; note: potency is the fitted concentration of half-maximal effect; 0% is about no effect; nearly all actives have a fitted effect of over 70% in size
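Coupled FDH/NAD⁺ fluorescence readout. KDM5BΔAP 200 nM final; compound titration, 10 min RT preincubation; substrate mix 12.5 µM H3K4me3, 25 µM 2-OG, 50 µM Fe(II), 100 µM ascorbate, 0.25 mM NAD⁺, 0.25 U/mL FDH; ΔRFU over 30 min.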
IP6K1 inh: IP6K1 kinase inhibition | Q92551 | IP6K1 kinase, ADP-Glo luminescence, 2 h; hits give low values | activity change, % (series mostly up to about 58 µM) | hit rate 0.81% among 140,000; in the data active = activity change below about -25%; note: % is set by controls: 0 for no effect and ±100 for the full control effect
Target sequence (Q92551 whole entry, looked up): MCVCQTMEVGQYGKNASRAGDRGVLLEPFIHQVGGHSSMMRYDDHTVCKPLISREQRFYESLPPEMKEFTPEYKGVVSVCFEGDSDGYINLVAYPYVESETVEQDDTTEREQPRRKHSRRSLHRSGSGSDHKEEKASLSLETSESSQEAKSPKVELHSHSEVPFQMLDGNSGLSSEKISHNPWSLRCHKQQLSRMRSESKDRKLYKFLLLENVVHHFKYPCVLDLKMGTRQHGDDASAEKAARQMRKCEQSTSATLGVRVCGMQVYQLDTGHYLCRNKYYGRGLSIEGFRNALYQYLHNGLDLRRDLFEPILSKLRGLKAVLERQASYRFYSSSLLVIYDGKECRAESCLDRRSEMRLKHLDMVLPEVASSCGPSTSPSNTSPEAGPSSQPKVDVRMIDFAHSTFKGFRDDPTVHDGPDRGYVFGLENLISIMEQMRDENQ
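ADP-Glo luminescence measures ADP made by human IP6K1 during a 2 h RT reaction with ATP/IP6 (mix at 1.3 mM/130 uM); top library doses 57.5 and 19.1 uM final.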
IP6K1 conf: human IP6K1 inhibition, confirmatory; shares compounds with IP6K1 inh; recombinant IP6K1 kinase, ADP-Glo luminescence, 2 h; Potency, µM (titrated, usually from 49 µM), without a hit: at the highest dose activity change, negative = inhibition, hits mostly inhibitors; hit rate 13% among 1,200; AID 1645852; note: potency is the fitted concentration of half-maximal effect; % is set by controls: 0 for no effect and ±100 for the full control effect; nearly all actives have a fitted effect of over 65% in size
Starred values were filed as active, the others as inactive; i = inactive; ? = inconclusive; · = not tested or not shown. A selection: hits, their analogues and other compounds. The true share with any hit is near 2.8%. Unless noted, calls come from the whole dose curve; as a rule, active = well fitted inhibition curve with a large enough effect; inconclusive = small, poorly fitted or top-dose-only effect; inactive = no such curve, though single readings can be large or run the other way.

SMILES | KDM5B inhibitor | IP6K1 inh | IP6K1 conf
Oc1ccccc1CN1CCNc2cc(Nc3ccccc3)ncc2C1 | i | -15 | ·
Cc1cccc2sc(N(CCN(C)C)C(=O)c3ccc4c(c3)OCCO4)nc12 | ? | -35* | 13%
COc1ccnc(-c2nnc3ccc(N(C)c4ccccc4)nn23)c1 | i | -39* | ?
O=C(O)c1ccc2c(c1)c(C(C(=O)O)N1CCCC1)cn2Cc1ccccc1 (stereo not drawn) | i | · | ·
O=C(C1CCCN1C(=O)C1CC1)N1CCC(c2nc3ccncc3[nH]2)C1 (stereo not drawn) | · | -27* | -4%
CCCn1c(CN2CCN(C(=O)OCC)CC2)nc2cc(NC(=O)c3ccc(Cl)cc3)ccc21 | i | · | ·
C#CCNC(=O)C1CCN(c2nccc(Nc3ccc(OC)cc3)n2)CC1 | · | 10 | ·
CCCC(=O)Nc1ccc2c(c1)nc(CN1CCN(C(=O)OCC)CC1)n2C(C)C | i | -28* | 35%
Cc1cc(-c2cnc(N)c3c(-c4ccc5scnc5c4)csc23)n(C)n1 | · | -31* | ?
COc1ccc(NC(=O)c2cc(-c3ccc[nH]3)n[nH]2)cc1F | i | 13 | ?
Cc1ccsc1/C=C/C1=NCCCN1C | · | -33* | -1%
O=c1cc(-c2ccccn2)oc2c(NCc3ccc(F)cc3)nccc12 | ? | -15 | ·
O=C(CSc1ccc2c(c1)OCCCO2)NC(=O)c1cccs1 | i | · | ·
CN[C@@H](CO)C(=O)NCc1nc(-c2ccc(C)cc2)c(-c2ccccn2)[nH]1 | ? | -45* | -10%
CCCCOC(=O)N1CCC(OC)c2ccccc2N(CC(=O)NC)C(=O)C1 (stereo not drawn) | · | -3 | ·
CCc1cc(N2CCC(Oc3ccccc3OC)(C(=O)O)CC2)nc(C)n1 | i | -32* | -11%
c1ccc(N2CCCC2)c(-c2nc(C3CCOC3)no2)c1 (stereo not drawn) | ? | 2 | ·
c1cc(-c2noc([C@@H]3CCCN3C3CCOCC3)n2)cc(N2CCCC2)n1 | ? | 0 | ·
COc1ccc(Cl)cc1C(=O)NCc1nnc2c(-c3nc(C(C)C)no3)cccn12 | i | -1 | ·
Cc1ccc(-c2ccccc2CN2CCN(C(=O)N(C)C)CC2)cc1Cl | · | -11 | ·
COc1ccc(-c2cn3c(n2)sc2cc(C(=O)NCCCN4CCCCCC4)ccc23)cc1 | ? | -62* | -4%
O=C(NC1CCN(c2cc(-c3cccs3)[nH]n2)C1)c1ccccc1 (stereo not drawn) | ? | -2 | ·
Cc1cn2nc(-c3nc(C4CCCN(C(=O)Cc5cccc(F)c5)C4)no3)cc2c(=O)[nH]1 (stereo not drawn) | ? | 0 | ·
COc1ccc(CNC(=O)c2cc3c(N4CCSCC4)nc(C)cn3n2)c(OC)c1 | ? | 10 | ·
Cc1cc2oc(=O)cc(CSc3cccc(C(F)(F)F)c3)c2cc1C(C)C | i | · | ·
SMILES | KDM5B inhibitor | IP6K1 inh | IP6K1 conf
O=C(NC12CC3CC(CC(C3)C1)C2)C1CCN(S(=O)(=O)Cc2ccccc2F)CC1 | i | · | ·
Cc1noc(/C=C\c2ccc(S(=O)(=O)N3CCN(C)CC3)cc2)c1NC(=O)C1CC1 | i | · | ·
Cc1nc2ccc(C(=O)OC(C)C(=O)NC3CCCC3)cc2nc1C (stereo not drawn) | i | · | ·
CN1CC(=O)N(C2CCNC2)Cc2c(NCC3CCCCC3)ncnc21 (stereo not drawn) | ? | 6 | ·
Cc1cccc(CN2CCCn3nc(C)c(-c4ccccc4-c4ccccc4)c32)n1 | ? | 3 | ·
COc1ccc(C(=O)Nc2ccc(NC(=O)C34CC5CC(CC(C5)C3)C4)cc2)cc1 | i | · | ·
COc1ccc(-c2ccc(C(=O)N(C)c3ccccc3)cc2)nn1 | · | -17 | ?
Cc1cccc(C(=O)N2CCC(Cc3nc(-c4cnccn4)no3)CC2)c1 | i | -27* | 4%
Cc1cnc(Nc2ccc(OCCN3CCCC3)cc2)nc1Nc1cccc(S(=O)(=O)NC(C)(C)C)c1 | · | -1 | 25%
Cc1ccc2c(CN(C)CCOc3cccc(Cl)c3)cc(=O)oc2c1 | i | · | ·
CCc1nc(C)sc1C(=O)N1CCCC(c2[nH]ncc2-c2ccccc2)C1 (stereo not drawn) | i | -30* | -19%
Cc1cc(C)c2oc(-c3ccc(C)c(NC(=O)/C=C/c4ccco4)c3)nc2c1 | ? | -36* | ?
O=C(c1ccc(F)cc1)N1Cc2[nH]cnc2C[C@H]1c1nc(-c2ccc(Cl)cc2)no1 | i | -39* | ?
CCc1ccc(N2CC(c3noc(-c4ccccc4)n3)CC2=O)cc1 (stereo not drawn) | i | 0 | ·
COCCNc1nc2c(c(=O)[nH]c(=O)n2C)n1CCC(C)C | i | · | ·
Cn1ncc2c(C(=O)NCc3cccc(F)c3)cc(-c3ccc(Cl)cc3)nc21 | · | -6 | ·
CC(=O)c1ccc(N2CCN(c3ccc(NC(=O)c4ccc(F)cc4)cc3C(=O)O)CC2)cc1 | i | 0 | ·
CC1(COc2ccccc2)COc2ccc(C(=O)Nc3ccccc3)cc2N1 (stereo not drawn) | ? | 16 | ·
COc1ccc(CN2C[C@@H](CN3CCCCC3)[C@@H](CO)C2)cc1O | ? | 10 | ·
Cc1ccc(NC(=O)Cn2ncn3c(cc4ccccc43)c2=O)cc1C | ? | -28* | -7%
Cc1noc2c(-c3cccnc3NC3CCN(C)CC3)cc(-c3ccccc3)nc12 | ? | -9 | ·
O=C(Cc1cccc(Cl)c1)N1CCNc2cnc(Nc3cccc(C(F)(F)F)c3)nc2C1 | ? | -14 | ·
Cc1ccccc1-c1nc2scc(CCNC(=O)C(=O)Nc3ccc4c(c3)OCCO4)n2n1 | i | · | ·
CN1CCC2(C1)CN(CC1CC1)c1ccc(C(=O)NC3CCCCC3)cc12 (stereo not drawn) | 40µM* | 12 | ·
COc1cccc(CNC(=O)c2ccc3nnc(Cc4ccco4)n3c2)c1 | · | -33* | ?
SMILES | KDM5B inhibitor | IP6K1 inh | IP6K1 conf
Cc1ccc(C(=O)NNC(=S)Nc2ccccc2)cc1 | i | · | ·
COc1cccc(Nc2cc(-c3cccs3)nc3c(C)noc23)c1 | 35µM* | -25* | ?
CC(C)C(=O)Nc1ccc(I)cc1Cl | i | · | ·
CC(C)NC(=O)CSc1nnc(-c2ccc3ncccc3c2)n1C | i | · | ·
CCOC(=O)c1ccc(NC(=O)CC2C(=O)N(c3ccccc3)C(=O)N2Cc2ccc(C)cc2)cc1 (stereo not drawn) | i | -40* | ?
CCN1Cc2ccccc2N(C[C@@H](O)COCc2ccccc2)CCC1=O | · | 14 | ·
O=C(c1ccsc1)N1CCCn2cc(-c3ccccc3)nc21 | i | -8 | ·
CN(C)c1cc(=O)c2ccnc(N3CCN(c4ccccn4)CC3)c2o1 | i | -27* | ?
O=C(Nc1cccc(OC(F)(F)F)c1)c1cc(-c2ccc[nH]2)n[nH]1 | i | 6 | ?
Cc1ccc2c(c1)cc1c(=O)n(Cc3cccc(Cl)c3)nc(C)n12 | i | -30* | -7%
CCOC(=O)c1ccc(NC(=O)c2ccc(=O)n(Cc3cccc(C)c3)c2)cc1 | ? | -7 | ·
CC(C)n1nc(OC(C)(C)C(=O)NCCc2cccnc2)c2cc(CN3CCOCC3)ccc21 | i | 5 | ·
COc1ccc(NC(=O)NCC2CCN(CCc3ccc(F)cc3)CC2)cc1OC | i | · | ·
COc1cccc(-c2ccc(NC(=O)C3=C(C(=O)O)CCC3)c(F)c2)c1 | · | -27* | ?
CN(Cc1ccccc1)C(=O)c1ccc2c(c1)NC(C)(COc1cccnc1)CO2 (stereo not drawn) | ? | 15 | ·
Cc1nc(N2CCCCCC2)ncc1C(=O)O | ? | -7 | ·
CCCC(=O)N1Cc2ccccc2CC2(CCCN2CCC)C1 (stereo not drawn) | ? | -8 | ·
O=C(CSCc1nc2ccccc2c(=O)[nH]1)Nc1ccc(O)cc1 | i | · | ·
O=C(NCCCc1ccccc1)c1cc(-c2cccc(C(F)(F)F)c2)c2cccn2n1 | · | 6 | ·
